# Screening data: PubChem, Johns Hopkins Ion Channel Center
# A selection: hits, their analogues and other compounds. The true share with any hit is near 2.4%.
# CHT PAM = CHT positive allosteric modulators, primary screen, cell-based, membrane potential dye, choline EC20; B-score at 10 µM; actives 0.49% (n = 310,000); High affinity choline transporter 1 (Homo sapiens), Q9GZV3; CHT-expressing cells; active compounds read high; LV-AA mutant CHT in HEK293 cells; AID 488977, 2010;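 active means initial fluorescence not abnormally high and integrated response B-score, plate-corrected, over 3 SD above library mean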
# ANO1 activ = TMEM16A chloride channel activators or potentiators, primary screen, cell-based, HTS. Anoctamin-1 (Mus musculus), Q8BHY3. HEK293 TMEM16A/YFP-H148Q/I152L, iodide quench fluorescence; active compounds read low. B-score at 10 µM. actives 0.3% (n = 340,000);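 active means fluorescence-ratio B-score plate-corrected deviation score at least 3 library SD below zero, with starting fluorescence score within 5 deviations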;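 further: channel opened by trigger with iodide after compound preincubation; score built on the fluorescence ratio of max minus min over baseline; more negative score means more quench and so TMEM16A activation or potentiation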
# CHT block = inhibitors of human choline transporter CHT; B-score at 10 µM; CHT-expressing cells, membrane potential dye, choline response; active compounds read low; High affinity choline transporter 1 (Homo sapiens), Q9GZV3; AID 488975, 2010; actives 0.86% (n = 310,000);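 active means B-score over 3 SD under the library average, and starting fluorescence ratio not unusually high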;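 further: choline stimulus applied at its EC90 after an EC20 pre-addition; B-score computed on integrated fluorescence ratio after choline addition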
# ANO1 block = TMEM16A chloride channel inhibitors, primary screen, cell-based, HTS | Anoctamin-1 (Mus musculus), Q8BHY3 | HEK293 TMEM16A/YFP iodide influx fluorescence, ionomycin | normalized B-score (activity score, 25-100; higher = stronger inhibition) at 10 µM | actives 1.2% (n = 310,000) | AID 588511, 2011;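 active means ratio plate-corrected score three or more library SD toward inhibition, starting fluorescence score within five deviations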;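 further: score derived from kinetic fluorescence span divided by baseline fluorescence per well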
# CHT act confirm = CHT activators, confirmation, cell-based, membrane potential dye, duplicate | shares compounds with CHT PAM | CHT-expressing cells, membrane potential dye fluorescence (FDSS); % of choline EC20–EC90 response window; HEK293 expressing CHT LV-AA mutant; choline added at its EC20 | activation, % at 10 µM | actives 91% (n = 2,500) | AID 504833, 2011;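 active means primary screen active, with duplicate mean activation above negative control mean plus 3 SD, cut at about 11% in these data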
# HEK293 MP dye = membrane potential response in parental HEK293 cells, counter-screen for CHT activator project, cell-based, membrane potential dye. actives 62% (n = 2,500). shares compounds with CHT PAM. membrane potential dye fluorescence (FDSS); measured after EC20 choline addition. ratio readout change at 10 µM, hits read low;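 active means duplicate-averaged ratio beyond 3 SD from buffer wells, up or down, though filed actives are nearly all decreases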
# The depositor's hits bear a star; i = inactive; . = no result given.
SMILES,CHT PAM,ANO1 activ,CHT block,ANO1 block,CHT act confirm,HEK293 MP dye
CCN1CCN(c2nc3c(c(=O)[nH]c(=O)n3C)n2CCCSc2ncccn2)CC1,7.5*,i,i,i,50*,-55*
COc1ccc(NC(=O)C(=O)NNC(=O)c2cccs2)c(OC)c1,7.2*,i,i,i,69*,-47*
CC(=O)N(c1ccc(Cl)cc1)c1cn(C(C)=O)c2ccccc12,i,i,i,i,.,.
Cc1cc(C)nc(/N=C(\N)N2CCCCC2)n1,6.9*,i,i,i,52*,-41*
CN(C)Cc1ccc(-c2nc3cccc4c3n2CCNC4=O)cc1,i,i,i,i,51*,-38*
OCCN1CCN(c2ncnc3ccc(Br)cc23)CC1,13*,i,i,i,38*,-30*
CCOC(=O)c1sc2ncnc(N3CCN(C)CC3)c2c1C,i,i,i,i,30*,-41*
CN(CCO)c1nc(NCc2ccccc2)c2cnn(C)c2n1,i,i,i,i,.,.
CCC(C)c1ccccc1N1CC(C(=O)Nc2ccccc2N2CCCC2)CC1=O (configuration not stated),i,i,i,i,29*,i
O=C1CN(C(=O)c2ccccc2[N+](=O)[O-])C(c2ccccc2)c2cc(Br)ccc2N1 (configuration not stated),6.7*,i,i,i,24*,i
O=C(NC1CCCCC1)C(c1ccc2ncccc2c1)N(Cc1ccc(F)cc1)C(=O)c1cccs1 (configuration not stated),i,i,i,i,31*,i
Cc1cc(C)nc(NS(=O)(=O)c2ccc(NC(=O)c3cccs3)cc2)n1,i,i,i,i,.,.
O=C(Nc1ccc2ccccc2c1)C(c1ccccc1)C1CCCC1 (configuration not stated),i,i,i,i,24*,i
CN1CCN(CC(=O)Nc2sc3c(c2C(=O)Nc2ccccc2)CCCC3)CC1,i,i,i,i,45*,-31*
CC[N+](CC)(CC)CCOc1cccc(OCC[N+](CC)(CC)CC)c1OCC[N+](CC)(CC)CC,11*,i,i,i,72*,-93*
COc1cc(C(=O)OCC#N)ccc1OCc1c(C)noc1C,i,i,i,i,.,.
COc1ccc(/C(C)=N\NS(C)(=O)=O)c(OC)c1,i,i,i,i,.,.
CCN(C(=O)c1ccc2c(OC)n(CC)nc2c1)c1ccc(OC)cc1,i,i,i,i,.,.
COc1cccc(C(=O)Nc2ccc(NC(C)=O)cc2)c1,i,i,i,i,.,.
Cc1sc2ncn3cnnc3c2c1C,i,i,i,i,45*,-41*
O=C1CN(C(=O)CNC(=O)c2cccc(Cl)c2)c2ccccc2N1,i,i,i,i,.,.
CCCN1C2CCCC1CC(NC(=O)c1cccc([N+](=O)[O-])c1)C2 (configuration not stated),i,i,i,i,.,.
CCCCn1c(CN(C)Cc2ccccc2)nc2c1c(=O)n(C)c(=O)n2C,6.6*,i,i,i,0,i
O=C1Nc2ccccc2C(=O)N2[C@H](c3ccccc3)[C@@H]3C(=O)N(Cc4ccccc4)C(=O)[C@@H]3[C@H]12,i,i,i,i,.,.
Cc1cc(C)n2nc(SCC(=O)N3CC(C)CC(C)C3)nc2n1 (configuration not stated),.,i,.,.,.,.
SMILES,CHT PAM,ANO1 activ,CHT block,ANO1 block,CHT act confirm,HEK293 MP dye
O=C(CN1C(=O)c2ccccc2S1(=O)=O)NCc1c(F)cccc1F,i,i,i,i,.,.
O=C(CNS(=O)(=O)c1c(Cl)cccc1Cl)N1CCCCCC1,i,i,i,i,.,.
NCCCCCC(=O)Nc1ccncc1,i,i,i,i,18*,-35*
CCn1cc(C2=NCCO2)c2ccccc21,9.4*,i,i,i,43*,-44*
Cc1ccc(C(=O)c2cc([N+](=O)[O-])ccc2N2CCCCC2)cc1,i,i,i,i,31*,i
Nc1nnc(SCC(=O)N2CCN(Cc3ccccc3)CC2)s1,i,i,i,i,.,.
Cc1ccc2c(C)nc(N/C(N)=N/S(=O)(=O)c3ccc([N+](=O)[O-])cc3)nc2c1,i,i,i,i,.,.
COc1ccc(N2CCN(c3oc(COc4ccccc4)nc3C#N)CC2)cc1,i,i,i,i,35*,i
C=C(C)CSc1nc2sc3c(c2c(=O)n1C1CCCCC1)CCN(C)C3,6.8*,i,i,i,39*,-48*
CCn1cc(CN(C)C(=O)CSc2nc(-c3ccco3)cc(C(F)(F)F)n2)c(C)n1,i,i,i,i,.,.
CN1CCN(/N=C/c2nc(-c3ccc(Cl)cc3)n3ccccc23)CC1,i,i,i,i,.,.
COC(=O)c1c(NC(C)=O)sc2c1CCN(Cc1ccccc1)C2,7.2*,i,i,i,40*,-66*
CCCc1cc(-c2n[nH]c(C)c2-c2ccc(C(=O)OCC)o2)c(O)cc1O,i,i,i,i,.,.
CCOC(=O)c1c(N)n(C2CC(C)(C)NC(C)(C)C2)c2nc3ccccc3nc12,6.7*,i,i,i,57*,-72*
Cc1ccc(NS(=O)(=O)c2ccc(C)c(C(=O)N3CCOCC3)c2)cc1,i,i,i,i,.,.
CCN(CC)S(=O)(=O)c1ccc(NC(=O)c2ccccc2N(C)S(C)(=O)=O)cc1,i,i,i,i,.,.
COc1ccc(N2CCN(c3oc(COc4ccc(Cl)cc4Cl)nc3C#N)CC2)cc1,9.5*,i,i,i,27*,i
COC(=O)c1cc2c(C)[nH]c(C)c2cc(C(=O)OC)c1=O,i,i,i,i,30*,-45*
Cc1ccc(-c2c[n+](Cc3ccc(Cl)cc3)c3n2CCC3)cc1,i,i,i,i,.,.
CCC(=O)Nc1c(C#N)c2nc3ccccc3nc2n1C1CCCCC1,i,i,i,i,.,.
CC(=O)Nc1ccc(N2CCCC(C)C2)c([N+](=O)[O-])c1 (configuration not stated),i,i,i,i,.,.
